For 43 molecules, inhibition results are on record in PubChem BioAssay AID1362 (SRMLSC, 2008).

In all, about 190,000 compounds went through this assay and about 4,000 (2.1%) were called active. No stated cut-off is given here; in the data, active means inhibition above about 58%; inactive means the rest, inconclusive results apart; tested in S. cerevisiae. The sample as a whole holds a higher share of actives than the screen did.

A short description of the assay: growth inhibition of WT strain, primary screen, mitochondrial fusion inhibitor project, WT and mutant strains, chemical genetic (AID 1362). To be noted: mitochondrial fusion phenotypic screen, at 10 µM.
Setting [1] is: WT strain, growth inhibition, stronger effect = higher value.

The term inhibition denotes the relative decrease from the control value, in per cent. For `CC(C)N1C(=S)SC(C)(C)C1n1oc(=O)n(-c2ccc(Cl)c(Cl)c2)c1=O` (stereo unspecified), the inhibition under setting [1] is 76.3% (active) and the inhibition (mutant strain inhibition) is 19.9%.

Regarding `CCOC(=O)c1c(C2CC2)csc1NC(=O)CSCc1c(C)noc1C`, the inhibition is, setting by setting: under setting [1], -0.08% (inactive); (mutant strain inhibition) 6.46%.

On to `COc1cccc(N(CC(=O)Nc2cccc(N(C)S(C)(=O)=O)c2)S(C)(=O)=O)c1`, for which the inhibition was -5.64% (inactive) under setting [1] and 2.31% (mutant strain inhibition).

As for `CCO[C@H]1OC(C(=O)N2CCCCCCC2)=C[C@@H](c2ccc(C(F)(F)F)cc2)[C@@H]1CCCO`, the inhibition was -11% (inactive) under setting [1] and 9.51% (mutant strain inhibition).

For `Cc1ccc(N(C(=O)c2sc(C)nc2C)C(C(=O)NC(C)(C)C)c2ccncc2)cc1` (stereo unspecified), the inhibition is, setting by setting: under setting [1], -8.21% (inactive); (mutant strain inhibition) 7.16%.

In the case of `O=C(Nc1cccc(S(=O)(=O)N2CCCCC2)c1)c1ccc2c(c1)OCO2`, the inhibition was 9.86% (inactive) under setting [1] and 4.97% (mutant strain inhibition).

`Cc1ccc(NC(=S)N/N=C2/CCCc3c(C)cc(C)cc32)cc1`: the inhibition runs as follows: under setting [1], 23.1% (inactive); (mutant strain inhibition) 23.1%.

For `CCc1ccccc1N1C(=O)C2C3CC(=O)C(c4ccccc43)C2C1=O` (stereo unspecified), the inhibition under setting [1] is 5.26% (inactive) and the inhibition (mutant strain inhibition) was determined as 3.48%.

Turning to `Cc1ccsc1C(=O)N/N=C/c1ccc([N+](=O)[O-])cc1`, the inhibition under setting [1] was -11.5% (inactive) and the inhibition (mutant strain inhibition) was -7.32%.

`O=C(/C=C/c1ccccc1)c1ccccc1O`: the inhibition was 12.3% (inactive) under setting [1] and 8.14% (mutant strain inhibition).

For the molecule `Cc1ccc(C)c(-n2ccnc2SCC(N)=O)c1`, the inhibition is 5.62% (inactive) under setting [1] and 13.6% (mutant strain inhibition).

As to `CC(=O)Nc1cccc(-c2nc3ccccc3s2)c1C`, the inhibition reads like this: under setting [1], -0.41% (inactive); (mutant strain inhibition) -5.28%.

On to `CCc1ccc(OCC(=O)OCC(=O)c2c(N)n(C)c(=O)n(C)c2=O)cc1`, for which the inhibition was -10.7% (inactive) under setting [1] and -9.86% (mutant strain inhibition).

Consider `Cc1ccc(C(=O)N2CCCC(c3ccccc3)=N2)cc1`, for which the inhibition under setting [1] was 10.8% (inactive) and the inhibition (mutant strain inhibition) turned out to be 2.44%.

With `O=C(O)c1ccc(N/N=C/c2cn(-c3ccccc3)nc2-c2cccs2)cc1`, the inhibition was 25% (inactive) under setting [1] and 5.64% (mutant strain inhibition).

Consider `CC(C)(C)NC(=O)CN1CCC(NC(=O)C23CC4CC(CC(C4)C2)C3)CC1`, for which the inhibition is -5.35% (inactive) under setting [1] and -4.48% (mutant strain inhibition).

With `O=C1c2ccccc2NC(c2ccccn2)N1NS(=O)(=O)c1ccccc1` (stereo unspecified), the inhibition by setting is: under setting [1], -4.85% (inactive); (mutant strain inhibition) -14.2%.

Take `Cc1nc2ccccc2cc1C(=O)N/N=C/c1ccc([N+](=O)[O-])cc1`: the inhibition by setting is: under setting [1], 65.1% (active); (mutant strain inhibition) 20.7%.

In the case of `CN(C)C(=O)c1nc2ccc(Cl)cn2c1CN1CCN(c2ncccn2)CC1`, the inhibition is -14.1% (inactive) under setting [1] and -9.73% (mutant strain inhibition).

As for `OC(c1nnc(-c2ccccc2)o1)c1cccs1` (stereo unspecified), the inhibition runs as follows: under setting [1], -15.8% (inactive); (mutant strain inhibition) 5.68%.

As for `COc1ccccc1NC(=O)C1=C(C)Nc2nnnn2C1c1cccc(Br)c1` (stereo unspecified), the inhibition reads like this: under setting [1], -12.6% (inactive); (mutant strain inhibition) -7.01%.

As to `S=C(NCCc1ccccc1)N1CCCCC1`, the inhibition is 8.05% (inactive) under setting [1] and 12.7% (mutant strain inhibition).

With `COC(=O)C1C(=O)NCC1c1ccc(C)cc1` (stereo unspecified), the inhibition reads like this: under setting [1], 19.4% (inactive); (mutant strain inhibition) 13.7%.

With `COc1ccccc1/C=N\Nc1cc(C)nc(-n2nc(C)cc2C)n1`, the inhibition runs as follows: under setting [1], 69.1% (active); (mutant strain inhibition) 28.4%.

As for `O=C1CN(C(=O)COC(=O)c2cnc(Cl)c(Cl)c2)c2ccccc2N1`, the inhibition is, setting by setting: under setting [1], -3.97% (inactive); (mutant strain inhibition) -29.4%.

On to `O=C(Nc1ccc(Cl)cn1)Nc1cccs1`, for which the inhibition under setting [1] is 8.8% (inactive) and the inhibition (mutant strain inhibition) is 18.2%.

For `CCn1nccc1C(=O)Nc1ccc(Cl)c(Cl)c1`, the inhibition by setting is: under setting [1], 27.7% (inactive); (mutant strain inhibition) 28.1%.

For `S=c1[nH]nc(-c2ccccc2)n1/N=C/c1c[nH]c2ccccc12`, the inhibition reads like this: under setting [1], 1.16% (inactive); (mutant strain inhibition) 0%.

With `NC(=O)c1ccc(NC(=O)COC(=O)c2c3c(nc4ccccc24)/C(=C\c2ccc4c(c2)OCO4)CCC3)cc1`, the inhibition was 62.3% (active) under setting [1] and -2.13% (mutant strain inhibition).

As to `CCOc1ccc2c(c1)C(c1ccc(C)cc1)=NNC(c1ccc(C)cc1)=N2`, the inhibition was 45.3% (inactive) under setting [1] and 35.7% (mutant strain inhibition).

Take `Cc1nnc(SCC(=O)N2c3ccccc3C(C)(c3ccc(Cl)cc3)CC2(C)C)s1` (stereo unspecified): the inhibition under setting [1] was 68.9% (active) and the inhibition (mutant strain inhibition) came to 10.2%.

Consider `CCc1ccc(NC(=O)CSc2nnc(-c3cnccn3)n2Cc2ccco2)cc1`, for which the inhibition is 6.65% (inactive) under setting [1] and 10.6% (mutant strain inhibition).

In the case of `COc1cccc(-c2nc3cc(C)ccc3o2)c1`, the inhibition is 26.9% (inactive) under setting [1] and 17.7% (mutant strain inhibition).

For the molecule `CC(=O)Oc1ccccc1C1=NN(C(C)=O)C(c2ccccc2)C1` (stereo unspecified), the inhibition under setting [1] is -8.11% (inactive) and the inhibition (mutant strain inhibition) was found to be 7.28%.

Turning to `CCCNC(=O)CN(Cc1ccccc1F)S(=O)(=O)c1ccc(C)cc1`, the inhibition reads like this: under setting [1], -13.2% (inactive); (mutant strain inhibition) -40.4%.

`COc1ccc(-c2onc(C)c2-c2ccc3c(c2)OCCO3)c(O)c1`: the inhibition runs as follows: under setting [1], 21.9% (inactive); (mutant strain inhibition) -8.53%.

As to `Cc1cc2ncn(CCCCOc3ccccc3)c2cc1C`, the inhibition was 62.5% (active) under setting [1] and 44.6% (mutant strain inhibition).

Regarding `COc1ccc(Cn2nnc3c(=O)[nH]c(C4CCN(C(=O)c5ccccc5Cl)CC4)nc32)cc1`, the inhibition under setting [1] was 94.1% (active) and the inhibition (mutant strain inhibition) was determined as 34.6%.

For `Cc1ccc(OCc2n[nH]c(=S)n2-c2ccc(C)cc2)cc1`, the inhibition reads like this: under setting [1], 69.9% (active); (mutant strain inhibition) 60.1%.

In the case of `COc1ccc(S(=O)(=O)N(C)CC(=O)N2CCCC2)cc1Cl`, the inhibition by setting is: under setting [1], -0.67% (inactive); (mutant strain inhibition) 5.49%.

Turning to `Clc1ncn(CCOc2ccccc2)c1Cl`, the inhibition runs as follows: under setting [1], -14.3% (inactive); (mutant strain inhibition) -12.6%.

As for `COc1cc(CNc2ncn[nH]2)ccc1OCc1ccccc1C`, the inhibition under setting [1] was -10% (inactive) and the inhibition (mutant strain inhibition) was 6.17%.

`Cc1ccc2nsnc2c1S(=O)(=O)N1CCCC1C(=O)O` (stereo unspecified): the inhibition is 2.57% (inactive) under setting [1] and -0.55% (mutant strain inhibition).
